Records with an inconclusive call do not appear. Values without a mark were called inactive. Calls of active or inactive are those of the source. Unless noted, the call rests on the fitted dose curve.
biological target: Cytochrome P450 2C9 (Homo sapiens) (UniProt P11712); assay: Cytochrome P450 family 2 subfamily C member 9 (CYP2C9) small molecule antagonists: luciferase biochemical (cell-free) qHTS assay (AID 1645842; active means well fitted inhibition curve with a large enough effect in the repeat runs; further: nearly all actives have a fitted effect of over 55% in size); settings: P450-Glo CYP2C9 enzyme assay, luciferin luminescence; series mostly up to 57.4 µM; activity change, negative = inhibition: at the top concentration
Sequence (P11712 whole entry, looked up): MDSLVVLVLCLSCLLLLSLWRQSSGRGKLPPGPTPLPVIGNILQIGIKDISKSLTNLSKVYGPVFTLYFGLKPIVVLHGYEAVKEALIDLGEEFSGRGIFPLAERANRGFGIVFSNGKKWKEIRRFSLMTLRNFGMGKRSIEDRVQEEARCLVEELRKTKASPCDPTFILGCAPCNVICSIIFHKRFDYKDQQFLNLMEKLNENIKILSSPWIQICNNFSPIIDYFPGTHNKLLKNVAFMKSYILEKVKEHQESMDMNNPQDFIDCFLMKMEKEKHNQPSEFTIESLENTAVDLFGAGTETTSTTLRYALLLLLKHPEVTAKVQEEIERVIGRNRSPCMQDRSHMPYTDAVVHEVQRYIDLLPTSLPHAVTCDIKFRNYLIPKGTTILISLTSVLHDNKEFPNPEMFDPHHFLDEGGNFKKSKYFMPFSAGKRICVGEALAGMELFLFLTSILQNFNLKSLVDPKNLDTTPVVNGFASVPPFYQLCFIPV
Summary of the method: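 P450-Glo CYP2C9 system: proluciferin substrate with enzyme in mix containing 0.4% BSA, 10 min at room temperature, then NADPH regeneration solution added and incubated 1 h at 37C. Detection reagent stopped reaction; luminescence read after 20 min as RLU.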
On the % scale 0 is the no-effect control and ±100 the full control effect; potency means the concentration at half of the fitted maximal effect.

| SMILES | Potency | activity change, negative = inhibition |
| --- | --- | --- |
| CCCCOC(=O)c1ccccc1C(=O)OCc1ccccc1 | 8.2 µM (active) |  |
| O=[N+]([O-])c1c2ccccc2cc2ccccc12 | 10.8 µM (active) |  |
| COCCOCCO |  | 13.7% [at 115 µM] |

system: not listed separately; assay: Cytotoxicity counterscreen for inhibitors of SARS-CoV-2 cell entry (AID 1645845); settings: cell viability (SARS-CoV-2 entry assay cells); series mostly up to 57.1 µM; activity change, negative = cytotoxicity: at the top concentration; further: nearly all actives have a fitted effect of over 50% in size
Summary of the method: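 Counterscreen run in the same HEK293-ACE2 line as the pseudotyped-particle entry assay, without particles. Viability after 48 h at 37 C was read as ATP luminescence, scaled between cell-containing and cell-free wells.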

| SMILES | activity change, negative = cytotoxicity | Potency | outcome |
| --- | --- | --- | --- |
| NC(=O)c1c(OCc2c(F)cc(Br)cc2F)nsc1NC(=O)NCCCCN1CCCC1 | -7.1% |  |  |
| c1ccc2c(CCNc3ccc(Nc4ccncc4)cc3)c[nH]c2c1 |  | 17.8 µM (active) |  |
| Cc1cccc(-c2[nH]c(C(C)(C)C)nc2-c2ccc3nccnc3c2)n1 | -5.91% |  |  |
| CC1(C)Cc2c(-c3ccccc3)c(-c3ccc(Cl)cc3)c(CC(=O)O)n2C1 |  |  | inactive |
| COc1ccc(OC)c(-c2nnc3ccc(-c4ccc(OC)c(O[C@@H]5CCOC5)c4)nn23)c1 | -20.6% |  |  |
| CC(C)(C(=O)NCC(F)(F)C(F)(F)F)C(=O)N[C@@H]1C(=O)Nc2ccccc2-c2ccccc21 | 4.79% |  |  |
| C/C(=C1\CCOC(=O)S1)N(C=O)Cc1cnc(C)nc1N | -14.6% |  |  |
| CC(C)(C)c1cc(NC(=O)Nc2ccc(-c3cn4c(n3)sc3cc(OCCN5CCOCC5)ccc34)cc2)no1 | -10.2% |  |  |
| C[C@@H](N)C1CCC(C(=O)Nc2ccncc2)CC1 (stereo partly drawn) |  |  | inactive |
| Cc1ccc(C(=O)Nc2ccc(CN3CCN(C)CC3)c(C(F)(F)F)c2)cc1C#Cc1cnc2cccnn12 |  | 31.6 µM (active) |  |
| CCOC(=O)C(C)Oc1cccc2c(=O)n(CC(=O)Nc3ccc4c(c3)OCCO4)ccc12 (stereo not drawn) |  |  | inactive |
| N#CC[C@H](C1CCCC1)n1cc(-c2ncnc3[nH]ccc23)cn1 | -3.56% |  |  |
| NC(=O)c1ccc(-c2nc(-c3ccc4c(c3)OCO4)c(-c3ccccn3)[nH]2)cc1 |  |  | inactive |
| COc1cc(N2CCC(N3CCN(C)CC3)CC2)ccc1Nc1ncc(Cl)c(Nc2ccccc2S(=O)(=O)C(C)C)n1 |  | 31.6 µM (active) |  |
| NC(=O)c1ccc(-c2nc(-c3ccc4c(c3)OCCO4)c(-c3ccccn3)[nH]2)cc1 | -1.46% |  |  |
| CN1[C@@H]2CC[C@H]1CC(OC(=O)C(O)c1ccccc1)C2 (stereo partly drawn) | -16.4% |  |  |
| CC(C)(N)C(=O)N[C@H](COCc1ccccc1)C(=O)N1CCC2(CC1)CN(S(C)(=O)=O)c1ccccc12 | 3.5% |  |  |
| CC(=O)NCCC(=O)N[C@@H](CCC(N)=O)C(=O)N[C@@H](CO)C(=O)N[C@@H](CCC(N)=O)C(=O)N[C@@H](CCC(N)=O)C(=O)N[C@H](C(=O)N[C@@H](Cc1ccccc1)C(=O)N[C@]1(C)CCCCCCC=CCCC[C@@](C)(C(=O)N[C@@H](CCC(N)=O)C(=O)N[C@@H](CC(N)=O)C(N)=O)NC(=O)[C@H](CC(C)C)NC(=O)[C@H](CC(C)C)NC(=O)[C@@H](CCCNC(=N)N)NC(=O)[C@H](Cc2c[nH]c3ccccc23)NC(=O)[C@H](CC(C)C)NC(=O)[C@H](CC(N)=O)NC1=O)[C@H](C)O |  |  | inactive |

| SMILES | activity change, negative = cytotoxicity | Potency | outcome |
| --- | --- | --- | --- |
| CCCn1c(=O)c2[nH]c(C34CC5CC3C[C@@H](C5)C4)nc2n(CCC)c1=O |  |  | inactive |
| CCOC(=O)c1c(C(C#N)=CN)c2ccc(Cl)c(Cl)c2n1C | 1.38% |  |  |
| Cc1cc([C@@H](C)Nc2ccccc2C(=O)O)c2nc(N3CCOCC3)cc(=O)n2c1 | 3.13% |  |  |
| COc1cc2ncn(-c3cc(OCc4ccccc4C(F)(F)F)c(C(N)=O)s3)c2cc1OC |  | 2.51 µM (active) |  |
| CCOC(CN1C(=O)[C@](CC(=O)Nc2ccc(C)cc2)(NC(=O)Nc2ccc(C)cc2)c2ccccc21)OCC | -6.2% |  |  |
| O=C(O)[C@H](Cc1c[nH]c2ccccc12)N1C(=O)c2ccccc2C1=O | -5.34% |  |  |
| CC(=O)Oc1ccccc1C(=O)O |  | inactive |  |
| COc1c(N2CCNC(C)C2)c(F)cc2c(=O)c(C(=O)O)cn(C3CC3)c12 (stereo not drawn) |  | inactive |  |
| O=C(Nc1cc(C(F)(F)F)cc(C(F)(F)F)c1)c1cc(Cl)ccc1O |  | 1.58 µM (active) |  |
| CCCCc1ccc(NS(=O)(=O)c2ccc(C)c(C(=O)N3CCN(c4cccc(C)c4C)CC3)c2)cc1 | -6.11% [at 114 µM] |  |  |
| Nc1nc2c(ncn2CCC(CO)CO)c(=O)[nH]1 |  |  | inactive |
| Cc1cnc(-c2cnc(NCCNc3ccc(C#N)cn3)nc2-c2ccc(Cl)cc2Cl)[nH]1 |  |  | inactive |
| O=C(NCCCNc1nc(Nc2cccc(NC(=O)N3CCCC3)c2)ncc1I)c1cccs1 | 3.7% |  |  |
| Cn1cncc1[C@@](N)(c1ccc(Cl)cc1)c1ccc2c(c1)c(-c1cccc(Cl)c1)cc(=O)n2C |  | inactive |  |
| CC(C)(O)C(=O)Nc1ccc([N+](=O)[O-])c(C(F)(F)F)c1 | -26.8% |  |  |
| CC[C@H](Nc1ncnc2nc[nH]c12)c1nc2cccc(F)c2c(=O)n1-c1ccccc1 |  | inactive |  |
| Oc1cccc(-c2nc(N3CCOCC3)c3oc4ncccc4c3n2)c1 | -0.935% |  |  |

Reference: PubChem BioAssay (NCATS)
